Measurements: PubChem BioAssay (NCATS)
Inconclusive results are not listed. Entries that show only a call come without a potency. Calls of active or inactive are those of the source. Calls come from the whole dose curve.

Key:
[1] = VSVG counterscreen qHTS to identify inhibitors of SARS-CoV-2 cell entry (AID 1645847); note: potency is the fitted concentration of half-maximal effect; nearly all actives have a fitted effect of over 65% in size
How it was run: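 HEK293-ACE2 cells (Expi293F, human ACE2) pretreated 1 h with compound, then infected with MLV-based VSV-G pseudotyped particles for 48 h at 37 C; luciferase luminescence normalized to VSV-G PP and bald PP wells.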

[2] = Primary qHTS for Huh7 cytotoxicity: counterscreen for inhibitors of MERS-S pseudotyped particle cell entry (AID 1479147); conditions: outcome: dose series up to 57.1 µM unless noted; note: potency is the fitted concentration of half-maximal effect
[3] = Primary qHTS for inhibitors of MERS-S pseudo-typed particle cell entry (AID 1479149); conditions: outcome: dose series up to 57.1 µM unless noted; note: nearly all actives have a fitted effect of over 60% in size; note: potency is the fitted concentration of half-maximal effect
[4] = Primary qHTS for Vero E6 cytotoxicity: counterscreen for inhibitors of SARS-S pseudo-typed particle cell entry (AID 1479150); conditions: outcome: dose series up to 57.1 µM unless noted
[5] = Cytotoxicity counterscreen for inhibitors of SARS-CoV-2 cell entry (AID 1645845); conditions: outcome: dose series up to 57.1 µM unless noted; note: nearly all actives have a fitted effect of over 50% in size; note: potency is the fitted concentration of half-maximal effect
How it was run: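 After a 15 min room-temperature ATPLite 1step step, luminescence reflected ATP remaining in HEK293-ACE2 cells exposed to compound for 1 h plus 48 h at 37 C, with percent activity set by cell and no-cell controls.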

[6] = Confirmatory qHTS to identify inhibitors of SARS-CoV-2 cell entry (AID 1645844); note: potency is the fitted concentration of half-maximal effect; nearly all actives have a fitted effect of over 45% in size
How it was run: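 Using stable human ACE2 Expi293F cells, compounds preincubated 1 hr before spike pseudoparticle infection; luciferase signal after 48 hr at 37C, 5% CO2, normalised to spike PP and no-fusion-protein PP wells.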

SMILES: COc1cc([C@@H]2c3cc4c(cc3C(O[C@@H]3O[C@@H]5CO[C@@H](c6cccs6)OC5[C@H](O)[C@H]3O)C3COC(=O)[C@@H]32)OCO4)cc(OC)c1O (some centres undefined)
- Potency [1]: 0.0429 µM (active)

SMILES: CN1N=C2CCN(C(=O)[C@H](COCc3ccccc3)NC(=O)C(C)(C)N)C[C@]2(Cc2ccccc2)C1=O
- Potency [2]: inactive
- Potency [3]: inactive
- Potency [4]: inactive
- Potency [5]: inactive

SMILES: CO/N=C(\C(=O)N[C@@H]1C(=O)N2C(C(=O)OCOC(=O)C(C)(C)C)=C(/C=C\c3scnc3C)CS[C@H]12)c1csc(N)n1
- Potency [2]: inactive
- Potency [3]: inactive
- Potency [4]: inactive
- Potency [5]: inactive

SMILES: CC(C)(C)C(=O)OCOC(=O)[C@@H]1N2C(=O)[C@@H](N=CN3CCCCCC3)[C@H]2SC1(C)C
- Potency [2]: inactive
- Potency [3]: inactive
- Potency [4]: inactive
- Potency [5]: inactive

SMILES: O=C(O)C[C@@H]1CC[C@H](NC(=O)Cc2cccs2)B(O)O1
- Potency [2]: inactive
- Potency [3]: inactive
- Potency [4]: inactive
- Potency [5]: inactive

SMILES: NC(=O)C1(N2CCCCC2)CCN(CCCN2c3ccccc3CCc3ccccc32)CC1
- Potency [2]: 28.2 µM (active)
- Potency [3]: 8.91 µM (active)
- Potency [4]: inactive
- Potency [5]: 31.6 µM (active)

SMILES: C[N+]1(C)CCN(CC(O)(c2ccccc2)C2CCCCC2)CC1 (centres undefined)
- Potency [2]: inactive
- Potency [3]: inactive
- Potency [4]: inactive
- Potency [5]: inactive

SMILES: CCOc1nc2cccc(C(=O)OC(C)OC(=O)OC3CCCCC3)c2n1Cc1ccc(-c2ccccc2-c2nn[nH]n2)cc1 (centres undefined)
- Potency [2]: inactive
- Potency [3]: inactive
- Potency [4]: inactive
- Potency [6]: 2.41 µM (active)
- Potency [5]: inactive
- Potency [1]: 0.429 µM (active)

SMILES: CC(C)(C)NC(=O)N[C@H](C(=O)N1C[C@H]2[C@@H]([C@H]1C(=O)NC(CC1CCC1)C(=O)C(N)=O)C2(C)C)C(C)(C)C (some centres undefined)
- Potency [2]: inactive
- Potency [3]: inactive
- Potency [4]: inactive
- Potency [5]: inactive

SMILES: CCOc1ccc(N=C(C)Nc2ccc(OCC)cc2)cc1
- Potency [2]: inactive
- Potency [3]: inactive
- Potency [4]: inactive
- Potency [5]: inactive

SMILES: COC(=O)[C@H]1[C@H]2C[C@@H]3c4[nH]c5cc(OC)ccc5c4CCN3C[C@H]2C[C@@H](OC(=O)/C=C/c2cc(OC)c(OC)c(OC)c2)[C@@H]1OC
- Potency [2]: inactive
- Potency [3]: inactive
- Potency [4]: inactive
- Potency [5]: inactive

SMILES: CC(C)N(CCCCOCC(=O)NS(C)(=O)=O)c1cnc(-c2ccccc2)c(-c2ccccc2)n1
- Potency [2]: inactive
- Potency [3]: inactive
- Potency [4]: inactive
- Potency [5]: inactive

SMILES: CC#CCC(C)[C@H](O)/C=C/[C@@H]1[C@H]2c3cccc(CCCC(=O)O)c3O[C@H]2C[C@H]1O (some centres undefined)
- Potency [2]: inactive
- Potency [3]: inactive
- Potency [4]: inactive
- Potency [5]: inactive

SMILES: [Mn].[O]=[Mn][OH].[O]=[Mn][OH]
- Potency [2]: inactive
- Potency [3]: inactive
- Potency [4]: inactive
- Potency [5]: inactive

SMILES: Cc1c(Cl)c(C)[n+]([O-])c(Cl)c1-c1noc(-c2cc(O)c(O)c([N+](=O)[O-])c2)n1
- Potency [2]: inactive
- Potency [3]: inactive
- Potency [4]: inactive
- Potency [5]: inactive

SMILES: C[N+](C)(C)CC(O)CC(=O)O (centres undefined)
- Potency [2]: inactive
- Potency [3]: inactive
- Potency [4]: inactive
- Potency [5]: inactive

SMILES: CCC(=O)O[C@@H](OP(=O)(CCCCc1ccccc1)CC(=O)N1C[C@H](C2CCCCC2)C[C@H]1C(=O)O)C(C)C (some centres undefined)
- outcome [2]: inactive [at 11.4 µM]
- outcome [3]: inactive [at 11.4 µM]
- outcome [4]: inactive [at 11.4 µM]
- outcome [5]: inactive [at 11.3 µM]

SMILES: CC(=O)Oc1c(C)cc(OCC(O)CNC(C)C)c(C)c1C (centres undefined)
- Potency [2]: inactive
- Potency [3]: inactive
- Potency [4]: inactive
- Potency [5]: inactive

SMILES: CC1CCCC(C)N1C(=S)Nc1cccc(C(F)(F)F)c1 (centres undefined)
- Potency [2]: inactive
- Potency [3]: inactive
- Potency [4]: inactive
- Potency [5]: inactive

SMILES: C=C1c2c(Cl)ccc(O)c2C(O)=C2C(=O)[C@@]3(O)C(O)=C(C(N)=O)C(=O)[C@@H](N(C)C)[C@@H]3[C@@H](O)[C@H]12
- Potency [2]: inactive
- Potency [3]: 20 µM (active)
- Potency [4]: inactive
- Potency [5]: inactive

SMILES: CC#CCC(C)[C@H](O)/C=C/[C@@H]1[C@H]2C/C(=C/CCCC(=O)O)C[C@H]2C[C@H]1O (some centres undefined)
- Potency [2]: inactive
- Potency [3]: inactive
- Potency [4]: inactive
- Potency [5]: inactive

SMILES: C=Cc1c(C)c2cc3nc(c(CC(=O)N[C@@H](CC(=O)O)C(=O)O)c4nc(cc5[nH]c(cc1[nH]2)c(C)c5CC)C(C)=C4C(=O)O)[C@@H](CCC(=O)O)[C@@H]3C
- Potency [2]: inactive
- Potency [3]: inactive
- Potency [4]: inactive
- Potency [5]: inactive

SMILES: Cc1ncc(COP(=O)(O)O)c(CN)c1O
- Potency [2]: inactive
- Potency [3]: inactive
- Potency [4]: inactive
- Potency [5]: inactive

SMILES: CC[C@H]1OC(=O)C[C@@H](O)[C@H](C)[C@@H](O[C@@H]2O[C@H](C)[C@@H](O)[C@H](N(C)C)[C@H]2O)[C@@H](CCN2C[C@H](C)C[C@H](C)C2)C[C@@H](C)C(=O)/C=C/C(C)=C/[C@@H]1CO[C@@H]1O[C@H](C)[C@@H](O)[C@@H](OC)[C@H]1OC
- Potency [2]: inactive
- Potency [3]: inactive
- Potency [4]: inactive
- Potency [5]: inactive

SMILES: O=C(c1ccc(F)c(F)c1Nc1ccc(I)cc1F)N1CC(O)([C@@H]2CCCCN2)C1
- Potency [2]: inactive
- Potency [3]: inactive
- Potency [4]: inactive
- Potency [5]: 31.6 µM (active)
